Assay results reported in PubChem BioAssay (NCATS).
Results filed as inconclusive are left out. A call without a number means that no potency is given here. Calls of active or inactive are those of the source. Unless noted, calls follow the shape of the dose curve; as a rule, active = well fitted curve in the direction sought with a large enough effect; inconclusive = small, poorly fitted or top-dose-only effect, or another doubt; inactive = no such curve, though single readings can be large; an effect the other way counts as inactive or inconclusive.

Tests used:
[1] = qHTS assay for measurement of the activity of small molecule inhibitors on Zika virus induced Caspase-3 activity in human astrocytoma cells (AID 1224859)
How it was run: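 SNB-19 astrocytoma cells, 250/well, pretreated 1 h with compounds, then Zika virus at 2 FFU/cell for 6 h at 37 C; Caspase-Glo 3/7 luminescence after 30 min; percent inhibition normalised to uninfected and infected controls.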

[2] = qHTS assay to identify small molecule inhibitors of chordoma cells - UCH-2 (AID 1259356); also: potency is read from the fitted curve at half-maximal effect
[3] = Natriuretic polypeptide receptor (hNpr1) antagonism - Pilot counterscreen GloSensor control cell line (AID 1347045; calls by dose curve; also: potency is read from the fitted curve at half-maximal effect)
How it was run: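 HEK293 cGMP GloSensor cells preloaded 2 h with 2% GloSensor reagent, then compound 30 min before baseline luminescence read. Stimulated with 50 uM sodium nitroprusside, 20 min at room temperature, then read again; counterscreen for Npr1 antagonism.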

[4] = biological target: Atrial natriuretic peptide receptor 1 (Homo sapiens) (UniProt P16066); assay: Natriuretic polypeptide receptor (hNpr1) antagonism - Pilot screen (AID 1347049; calls by dose curve;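 also: agonist-evoked cGMP luminescence read 20 min after hNppA addition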; also: potency is read from the fitted curve at half-maximal effect)
Sequence of Atrial natriuretic peptide receptor 1 (Homo sapiens) (P16066 whole entry, looked up): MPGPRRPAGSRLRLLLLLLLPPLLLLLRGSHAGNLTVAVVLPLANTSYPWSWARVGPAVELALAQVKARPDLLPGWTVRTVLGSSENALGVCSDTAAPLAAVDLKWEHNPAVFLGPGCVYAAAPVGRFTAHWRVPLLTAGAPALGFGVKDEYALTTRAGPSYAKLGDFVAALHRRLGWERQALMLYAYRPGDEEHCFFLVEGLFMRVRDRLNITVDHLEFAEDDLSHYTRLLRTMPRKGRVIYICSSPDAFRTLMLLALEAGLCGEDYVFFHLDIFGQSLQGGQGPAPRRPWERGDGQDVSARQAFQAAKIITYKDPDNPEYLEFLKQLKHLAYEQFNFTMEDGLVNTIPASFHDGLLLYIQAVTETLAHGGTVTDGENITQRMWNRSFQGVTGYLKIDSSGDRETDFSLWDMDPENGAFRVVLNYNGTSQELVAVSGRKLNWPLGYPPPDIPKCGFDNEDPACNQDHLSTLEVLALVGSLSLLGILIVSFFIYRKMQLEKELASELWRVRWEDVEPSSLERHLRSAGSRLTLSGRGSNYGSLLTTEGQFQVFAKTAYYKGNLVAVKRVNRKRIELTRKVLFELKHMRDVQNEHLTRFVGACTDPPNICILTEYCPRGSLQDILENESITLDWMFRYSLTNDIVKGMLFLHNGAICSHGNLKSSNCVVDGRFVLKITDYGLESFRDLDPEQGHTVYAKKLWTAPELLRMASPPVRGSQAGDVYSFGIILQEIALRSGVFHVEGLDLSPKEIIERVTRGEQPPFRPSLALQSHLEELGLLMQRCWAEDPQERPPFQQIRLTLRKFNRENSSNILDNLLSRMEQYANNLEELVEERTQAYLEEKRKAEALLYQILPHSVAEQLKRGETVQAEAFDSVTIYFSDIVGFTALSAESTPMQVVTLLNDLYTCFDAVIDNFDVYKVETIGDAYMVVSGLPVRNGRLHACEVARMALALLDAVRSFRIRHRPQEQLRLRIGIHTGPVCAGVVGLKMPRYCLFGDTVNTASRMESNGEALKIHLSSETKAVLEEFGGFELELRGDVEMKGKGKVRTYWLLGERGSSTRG
How it was run: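 HEK293 cells expressing hNpr1 and GloSensor cGMP luciferase, 1500/well, loaded with 2% GloSensor reagent 2 h, compound 30 min at room temperature; luminescence read before and 20 min after 0.1 nM hNppA stimulation.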

[5] = biological target: Atrial natriuretic peptide receptor 2 (Homo sapiens) (UniProt P20594); assay: Natriuretic polypeptide receptor (hNpr2) antagonism - Pilot subtype selectivity assay (AID 1347050; calls by dose curve)
Sequence of Atrial natriuretic peptide receptor 2 (Homo sapiens) (P20594 whole entry, looked up): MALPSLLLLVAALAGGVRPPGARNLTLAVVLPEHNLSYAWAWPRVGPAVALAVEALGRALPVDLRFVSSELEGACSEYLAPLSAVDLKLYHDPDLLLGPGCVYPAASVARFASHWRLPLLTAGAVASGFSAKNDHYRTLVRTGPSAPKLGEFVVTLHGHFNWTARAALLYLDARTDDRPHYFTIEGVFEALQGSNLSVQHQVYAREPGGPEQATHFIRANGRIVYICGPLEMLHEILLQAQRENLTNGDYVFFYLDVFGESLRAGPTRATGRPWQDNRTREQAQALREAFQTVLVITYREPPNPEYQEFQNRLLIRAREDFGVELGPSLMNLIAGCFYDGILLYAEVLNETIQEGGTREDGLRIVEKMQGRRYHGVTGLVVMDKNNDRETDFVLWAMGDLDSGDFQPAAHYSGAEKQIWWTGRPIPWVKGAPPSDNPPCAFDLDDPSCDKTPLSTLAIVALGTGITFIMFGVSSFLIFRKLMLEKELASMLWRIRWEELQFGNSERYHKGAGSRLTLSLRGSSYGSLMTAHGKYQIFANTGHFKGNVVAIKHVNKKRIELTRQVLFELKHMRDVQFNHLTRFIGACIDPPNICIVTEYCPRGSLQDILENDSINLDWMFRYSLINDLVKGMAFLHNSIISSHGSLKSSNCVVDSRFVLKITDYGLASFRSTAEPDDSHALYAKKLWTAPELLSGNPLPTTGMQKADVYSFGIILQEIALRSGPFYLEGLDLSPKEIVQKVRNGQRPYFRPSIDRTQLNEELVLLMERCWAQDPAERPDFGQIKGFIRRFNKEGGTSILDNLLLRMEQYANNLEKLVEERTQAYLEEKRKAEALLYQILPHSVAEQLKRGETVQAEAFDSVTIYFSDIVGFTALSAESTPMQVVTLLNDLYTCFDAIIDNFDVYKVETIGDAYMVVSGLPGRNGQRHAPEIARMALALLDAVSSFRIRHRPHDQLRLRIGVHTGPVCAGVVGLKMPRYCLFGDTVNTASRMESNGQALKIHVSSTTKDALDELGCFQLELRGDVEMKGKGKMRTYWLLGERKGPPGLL
How it was run: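 HEK293 cells expressing hNpr2 and a GloSensor cGMP luciferase sensor, 1500/well, preloaded 2 h with 2% GloSensor reagent, compound 30 min, then 1 nM hNppC for 20 min. Antagonism from luminescence after versus baseline pre-read; LOPAC in 1:5 titrations.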

[6] = NS1 protein of Zika virus - qHTS assay to identify small molecule inhibitors in human HEK 293 cells (AID 1347053); also: nearly all actives have a fitted effect of over 55% in size
How it was run: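 HEK 293 cells, seeded 20 h at 37 C, were pretreated with compound 1 h, then infected with ZIKV MR766 (MOI = 0.5) for 24 h. NS1 was read by TR-FRET with two anti-NS1 antibodies, normalized to uninfected and infected wells.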

[7] = qHTS assay to identify small molecule inhibitors of chordoma cells - UCH-1 (AID 1259355); also: nearly all actives have a fitted effect of over 55% in size; also: potency is read from the fitted curve at half-maximal effect
How it was run: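 Cells (800/well) were seeded and left overnight at 37 C, 5% CO2, then treated with drugs at 15 concentrations plus a combination mix of auranofin, camptothecin, doxorubicin, rubitecan and topotecan. Viability after 48hr was read by CellTiter-Glo luminescence.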

[8] = P-glycoprotein substrates identified in KB-8-5-11 adenocarcinoma cell line, qHTS therapeutic library screen (AID 1346987); also: nearly all actives have a fitted effect of over 65% in size; also: potency is read from the fitted curve at half-maximal effect
How it was run: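 KB-8-5-11, a colchicine-selected P-gp-overexpressing KB-3-1 subline, was grown without colchicine for the assay. Cells were seeded at 500 cells/well, dosed in concentration-response and incubated 72 h at 37 degree C, 5% CO2. Viability was read by CellTiter-Glo luminescence.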

[9] = qHTS profiling of the MIPE4 collection as inhibitors of Plasmodium falciparum (3D7) proliferation (AID 743344; call rule not given here); details: P. falciparum 3D7 in erythrocytes, SYBR Green DNA fluorescence, 72 h; at 28.5 µM (top of the series)
How it was run: (§1)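 Erythrocytes infected with P. falciparum (0.3% parasitemia, 2.5% hematocrit) incubated with compounds 72 h at 37 C, 5% CO2. Lysis with saponin/Triton buffer containing SYBR Green I, overnight at room temperature in the dark; DNA fluorescence (485/535 nm) normalised to 0.29 uM artemisinin and DMSO.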

[10] = qHTS profiling of the MIPE4 collection as inhibitors of Plasmodium falciparum (DD2) proliferation (AID 743345; call rule not given here); details: P. falciparum Dd2 in erythrocytes, SYBR Green DNA, 72 h; at 28.5 µM (top of the series)
How it was run: as §1

[11] = qHTS profiling of the MIPE4 collection as inhibitors of Plasmodium falciparum (DD2) proliferation (Rep 2) (AID 743346; call rule not given here); details: P. falciparum Dd2 in erythrocytes, SYBR Green DNA, 72 h; at 28.5 µM (top of the series)
How it was run: as §1

[12] = qHTS profiling of the MIPE4 collection as inhibitors of Plasmodium falciparum (HB3) proliferation (AID 743347; call rule not given here); details: P. falciparum HB3 in erythrocytes, SYBR Green DNA, 72 h; at 28.5 µM (top of the series)
How it was run: as §1

Compound: COc1cc(C(=O)OCCCN2CCCN(CCCOC(=O)c3cc(OC)c(OC)c(OC)c3)CC2)cc(OC)c1OC
- outcome [1]: inactive
- Potency [2]: inactive
- Potency [3]: inactive
- Potency [4]: inactive
- Potency [5]: inactive
- outcome [6]: inactive

Compound: Cc1nc2sccn2c(=O)c1CCN1CCC(=C(c2ccc(F)cc2)c2ccc(F)cc2)CC1
- outcome [1]: inactive
- Potency [7]: inactive
- Potency [2]: inactive
- Potency [4]: inactive
- Potency [5]: inactive
- outcome [6]: inactive

Compound: COC(=O)C1=C(C)NC(C)=C(C(=O)OC(C)(C)CN(C)CCC(c2ccccc2)c2ccccc2)C1c1cccc([N+](=O)[O-])c1 (configuration not stated)
- outcome [1]: inactive
- Potency [7]: inactive
- Potency [2]: inactive
- Potency [8]: 9.2 µM (active)
- Potency [4]: inactive
- Potency [5]: inactive

Compound: C[n+]1cc2c3c(ccc2c2ccc4cc5c(cc4c21)OCO5)OCO3
- outcome [1]: inactive
- Potency [7]: 12.6 µM (active)
- Potency [2]: 13 µM (active)
- Potency [3]: 2.07 µM (active)
- Potency [4]: 4.78 µM (active)

Compound: NC(=Nc1ccccc1)Nc1ccccc1
- outcome [1]: inactive
- Potency [2]: inactive
- Potency [8]: inactive
- outcome [6]: inactive

Compound: OCCN1CCN(CCCN2c3ccccc3C=Cc3ccccc32)CC1
- outcome [1]: inactive
- Potency [7]: inactive
- Potency [3]: inactive
- Potency [4]: inactive
- outcome [6]: inactive

Compound: COc1cc(Cc2cnc(N)nc2N)cc(OC)c1OC
- outcome [1]: inactive
- Potency [7]: inactive
- Potency [2]: inactive
- Potency [8]: inactive
- Potency [3]: inactive
- Potency [4]: inactive
- Potency [5]: inactive
- outcome [6]: inactive

Compound: C[N+](C)(C)CCOC(=O)CCC(=O)OCC[N+](C)(C)C
- outcome [1]: inactive
- Potency [7]: inactive
- Potency [2]: inactive
- Potency [8]: inactive
- Potency [3]: inactive
- Potency [4]: inactive
- Potency [5]: inactive
- outcome [6]: inactive

Compound: C#CCN(C)CCCOc1ccc(Cl)cc1Cl
- outcome [1]: inactive
- Potency [7]: inactive
- Potency [2]: inactive
- Potency [3]: inactive
- Potency [4]: inactive
- Potency [5]: inactive
- outcome [6]: inactive

Compound: CC(C)COCC(CN(Cc1ccccc1)c1ccccc1)N1CCCC1 (configuration not stated)
- parasite growth, % of DMSO control [9]: 5.43%
- parasite growth remaining, % of DMSO control (lower = more inhibition) [10]: 7.8%
- parasite growth, % of control (lower = inhibition) [11]: 16%
- growth, % of control [12]: 2.98%
- outcome [1]: inactive
- Potency [7]: inactive
- Potency [2]: inactive
- Potency [3]: inactive
- Potency [4]: inactive
- Potency [5]: inactive
- outcome [6]: inactive

Compound: C[N+](C)(C)CCCCCCCCCC[N+](C)(C)C
- outcome [1]: inactive
- Potency [7]: inactive
- Potency [2]: inactive
- Potency [3]: inactive
- Potency [4]: inactive
- outcome [6]: inactive

Compound: C[C@]12CCC(=O)C=C1CC[C@@H]1[C@@H]2C(=O)C[C@@]2(C)[C@H]1CC[C@]2(O)C(=O)CO
- outcome [1]: inactive
- Potency [7]: inactive
- Potency [2]: inactive
- Potency [8]: inactive
- outcome [6]: inactive
